Laboratory results reported in PubChem BioAssay AID652067 (The Scripps Research Institute Molecular Screening Center, 2013).
In all, about 370,000 compounds went through this assay and about 5,400 (1.5%) were called active.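 How the source made its calls: active means activation above the mean of all tested compounds plus 3 SD (cut at about 5.5% in these data); inactive means the rest.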 Shown is part of a subset that was picked to be rich in actives.

test system: DAF-12 nuclear receptor (Haemonchus contortus); test: hcDAF-12 driven luciferase reporter activation – cell-based, luminescence, HEK293, lit1-tk-luc reporter, primary screen (AID 652067); details: HEK293 hcDAF-12 lit1-tk-luc reporter, at 6.8 µM, stronger effect = higher value, 0% DMSO, 100% Δ7-dafachronic acid;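 further: 100% = response to 3 µM Δ7-dafachronic acid high control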

Row | Structure (SMILES) | activation
1 | COC(=O)[C@]12C[C@H](CC(=O)NCc3ccc(C)o3)C(=O)N(CCC3=CCCCC3)C1=C[C@H](C(C)(C)C)O[C@@H]2C | 0.28% (inactive)
2 | COC(=O)C[C@@H]1CC[C@@H]2[C@@H](COc3ccc(NC(=O)Nc4ccc(F)c(F)c4)cc3C(=O)N2C)O1 | -4.16% (inactive)
3 | O=C(NCc1ccco1)C1CCCN(S(=O)(=O)c2ccc(Cl)s2)C1 (configuration not stated) | -2.39% (inactive)
4 | O=C(Cc1ccccc1)Nc1ccc(C(=O)Nc2ccccc2C(=O)O)cc1 | 0.4% (inactive)
5 | C=CCC[C@@H](Cc1ccc(F)cc1)C(=O)OC[C@H](Cc1c[nH]c2ccccc12)NC(=O)[C@@H](CC=C)CC(=O)N(CCO)Cc1ccccc1 | -2.25% (inactive)
6 | CCCCN(C)C(=O)c1ccc2c(c1)N(CC)C(=O)c1ccccc1S2(=O)=O | 6.63% (active)
7 | COC(=O)CNC(=O)c1ccc2c(c1)S(=O)(=O)c1ccccc1C2=O | -0.44% (inactive)
8 | CCC(NC(=O)C1C2C=CC3(CN(Cc4ccccc4)C(=O)C13)O2)c1ccccc1 (configuration not stated) | -1.89% (inactive)
9 | CCCc1cc(C(=O)Nc2ccc(Cl)cn2)cs1 | 7.31% (active)
10 | Cc1ccc(S(=O)(=O)Nc2nc3ccccc3nc2N2CCc3ccccc3C2)cc1 | 6.92% (active)
11 | O=C(CCn1ccc([N+](=O)[O-])n1)Nc1nccs1 | -1.81% (inactive)
12 | COCCNC(=S)N(C)[C@H]1C[C@H]2c3[nH]c4ccccc4c3CCN2C[C@H]1[C@H](C)O | 1.74% (inactive)
13 | Cc1ccc(-c2csc(N(Cc3ccco3)C(=O)c3cccs3)n2)cc1 | -0.42% (inactive)
14 | O=S1(=O)c2c(cccc2N2CC[C@H](O)C2)O[C@@H]2CCN1C2 | -1.21% (inactive)
15 | CN1C(=O)/C(=N/OC(=O)c2ccccc2Br)c2ccccc21 | -0.66% (inactive)
16 | COC(=O)C1=C(C)N(Cc2cccc(C(F)(F)F)c2)C(=NCc2ccccc2)NC1c1ccc(Cl)cc1 (configuration not stated) | -0.23% (inactive)
17 | C=CCN1C(C(=O)OC)CN(Cc2cn(Cc3ccccc3)nn2)CCS1(=O)=O (configuration not stated) | 1.4% (inactive)
18 | Cc1cccnc1NC(=O)Cn1c(=O)oc2ccccc21 | 6.75% (active)
19 | O=C(O)CCCC(=O)Nc1ccccc1-n1ccnc1 | -1.24% (inactive)
20 | Cc1ccc(N2C(=O)C(NC(=O)c3c(F)cccc3F)(C(F)(F)F)C3=C2CC(C)(C)CC3=O)cc1 (configuration not stated) | -1.79% (inactive)
21 | CC(=NNC(N)=O)c1ccc(Cl)c(-n2cccc2)c1 | 0.37% (inactive)
22 | CCOc1ccc2[nH]c(=S)sc2c1 | -0.28% (inactive)

Row | Structure (SMILES) | activation
23 | Cc1cc(NCCc2c[nH]c3ccccc23)ccc1Oc1cccnc1 | -1.55% (inactive)
24 | COC(=O)[C@]12C[C@H](CC(=O)NCCc3ccccc3OC)C(=O)N(Cc3ccccc3)C1=C[C@H](C(C)C)O[C@@H]2C1CC1 | -0.81% (inactive)
25 | O=C(NCCc1ccccc1)Oc1ccc(Cl)cc1 | 2.6% (inactive)
26 | C[C@H](CO)N1C[C@H](C)[C@@H](CN(C)C(=O)Nc2ccccc2F)OCc2cn(nn2)CCCC1=O | -0.15% (inactive)
27 | Cc1ccc(/C=N/NC(=O)c2sccc2OCc2ccc(F)cc2)cc1 | 0.06% (inactive)
28 | COC(=O)[C@]12C[C@H](CC(=O)NCc3ccccc3)C(=O)N(CCc3ccc(OC)c(OC)c3)C1=C[C@H](C(C)(C)C)O[C@@H]2C | -2.1% (inactive)
29 | Cc1c(C(C)c2ccccc2O)[nH]c2ccccc12 (configuration not stated) | 5.82% (active)
30 | COCCN(CCOC)S(=O)(=O)c1ccc(C(=O)Nc2nc3c(s2)CCc2ccccc2-3)cc1 | -3.08% (inactive)
31 | CN(CCO)c1ccc(/C=N/Nc2nncc3ccccc23)cc1 | 5.57% (inactive)
32 | CCOC(=O)c1ccc(-c2ccc3ncnc(N(C)Cc4sccc4C)c3c2)o1 | 0.56% (inactive)
33 | Nc1ncnc2c1ncn2[C@@H]1O[C@H](C(=O)N[C@@H](CCc2ccccc2)C(=O)NCC(=O)N2CCOCC2)[C@@H](O)[C@H]1O | -0.25% (inactive)
34 | COc1cccc(NC(=O)N(C)C[C@@H]2OCc3cn(nn3)CCCC(=O)N([C@@H](C)CO)C[C@H]2C)c1 | 1.21% (inactive)
35 | CN1CCN(c2ccc(NC(=O)c3ccc4c(c3)OCCO4)cc2Cl)CC1 | 6.55% (active)
36 | COc1cc(SC)ccc1C(=O)Nc1nc(C)cs1 | -4.3% (inactive)
37 | Cc1ccc(NC(=O)c2csc3c2CCCC3)cc1 | 11.3% (active)
38 | O=C(CN1CCCc2ccccc21)NCc1ccc(F)cc1 | -1.35% (inactive)
39 | CC(Sc1ncnc2c1cnn2-c1ccccc1)C(=O)Nc1ccc(N2CCOCC2)cc1 (configuration not stated) | 1.44% (inactive)
40 | COC(=O)C1[C@H]2SC(C)(C)C(C(=O)OC)N2C(=O)N1Cc1nc2ccccc2s1 (some centres not stated) | 0.45% (inactive)
41 | O=C(CSc1nnc(COc2ccccc2)n1-c1ccc(Cl)cc1)Nc1ccc2c(c1)OCO2 | -0.19% (inactive)
42 | CN1C(=O)c2cc(NS(C)(=O)=O)ccc2OC[C@@H]2O[C@@H](CC(=O)NCc3ccc(-c4ccccc4)cc3)CC[C@H]21 | 0.33% (inactive)
43 | CCc1ccccc1NC(=O)CSc1nnc(-c2cccs2)o1 | 2.25% (inactive)
44 | O=C(O)c1ccccc1-c1ccccc1C(=O)NCCc1ccccc1 | -1.14% (inactive)

Row | Structure (SMILES) | activation
45 | COC(CNC(=O)[C@H](Cc1ccccc1)NC1(C(=O)NC2CCCCC2)CCCCC1)OC | 0.68% (inactive)
46 | Cc1ccnc(NC(=O)Cn2ccc([N+](=O)[O-])n2)c1 | 0.29% (inactive)
47 | CCc1ccc(-c2nnn(Cc3nc4ccccc4s3)n2)cc1 | 3.01% (inactive)
48 | O=C(N1CCOCC1)N1CC[C@H]2[C@H](CCCN2Cc2ccc(F)cc2)C1 | 0.64% (inactive)
49 | CCOc1ccc(N(CC(=O)Nc2c(C)n(C)n(-c3ccccc3)c2=O)S(=O)(=O)c2ccc(Cl)s2)cc1 | -1% (inactive)
50 | Cc1c(C=O)c2ccccc2n1CC(=O)O | 9.3% (active)
51 | c1coc(CCNc2ncnc3ccc(-c4ccc5c(c4)OCO5)cc23)c1 | 3.8% (inactive)
52 | N#CCC[C@H]1CC[C@]2(CCCN(Cc3ccc(Cl)cc3)C2)O1 | -0.47% (inactive)
53 | Cc1ccc(NC(=O)Nc2cc(C)nn2-c2ccccc2)cc1 | -0.41% (inactive)
54 | COc1ccc(C2=Nc3ccccc3NC(=O)C2N(C(=O)c2cc3ccccc3[nH]2)c2ccccc2)cc1 (configuration not stated) | 6.3% (active)
55 | O=C(NCc1ccccc1)[C@H]1CCCN1C(=O)[C@H]1CCCN1C(=O)N1CCOCC1 | 0.81% (inactive)
56 | CCOc1ccccc1-c1cc(C(=O)N/N=C(\C)c2cccnc2)c2ccccc2n1 | 1.52% (inactive)
57 | CCN(CC)CCn1c2c(c(SCC(=O)Nc3nc4ccccc4s3)nc1=O)CCCC2 | 1.05% (inactive)
58 | O=C(Nc1cccc(F)c1)c1cc(-c2ccco2)nc2ccccc12 | 5.67% (active)
59 | CCOc1ccc2nc(C(=O)N3CCCC(C)C3)sc2c1 (configuration not stated) | 7.97% (active)
60 | COc1cc(Cl)ccc1OCc1cc(C(=O)N2CC[C@@H]3CCCC[C@H]3C2)no1 | 1.66% (inactive)
61 | CCCCCCCCN1C(=O)[C@@H](CC(=O)NCc2ccc(C)o2)C[C@@]2(C(=O)OC)C1=C[C@H](C(C)(C)C)O[C@@H]2C | 0.67% (inactive)
62 | O=C(Nc1cccc2cccnc12)c1ccc2sc([C@H]3C[C@H](O)[C@@H](CO)O3)nc2c1 | -3.24% (inactive)
63 | CCOC(=O)/C=C/c1ccccc1O | -0.51% (inactive)
64 | CC(=O)Nc1ccc(S(=O)(=O)NC2Cc3ccccc3C2)cc1 | -1.07% (inactive)
65 | CC1CC(C)CN(C/C=C/c2ccccc2[N+](=O)[O-])C1 (configuration not stated) | 6% (active)
66 | Cc1nn(C(=O)c2ccoc2C)c(N)c1-c1ccccc1 | 12.4% (active)

Row | Structure (SMILES) | activation
67 | O=[N+]([O-])c1ccc2c(c1)C(O)n1nc(-c3ccccc3)nc1S2 (configuration not stated) | 0.58% (inactive)
68 | CCCCC(=O)N[C@@H]1CC[C@@]23CCCN2C(=O)CCC[C@H]3[C@H]1C | 0.2% (inactive)
69 | O=C(NC1=CC(=O)c2ccccc2C1=O)c1ccccc1 | -0.21% (inactive)
70 | CCCc1nc2c3ccccc3ccn2c1Cc1ccccc1C(F)(F)F | 5.09% (inactive)
71 | O=C(CSC(=S)N1CCCCC1)c1c(F)cccc1F | 6.39% (active)
72 | Brc1ccccc1C1N=C(c2ccccc2)NO1 (configuration not stated) | 11% (active)
73 | O=c1c2c(nc3n1CCCCC3)sc1c(O)cccc12 | 5.87% (active)
74 | COc1ccnc(C(=O)N2CCC(Oc3cccnc3)CC2)c1 | -0.13% (inactive)
75 | Cc1cc(N=Nc2ccc3ccccc3c2)ccc1O | 9.93% (active)
76 | c1cnc(N2CCN(c3ccc4ccccc4n3)CC2)nc1 | 9.72% (active)
77 | CCOC(=O)[C@]12CCCC=C1N(Cc1ccc(OC)cc1)C(=O)[C@@H]2CC(=O)NCc1cccs1 | -0.39% (inactive)
78 | CC(=O)C1=C(C)N(Cc2ccc(Cl)cc2)C(=S)NC1c1ccc(F)cc1 (configuration not stated) | 0.56% (inactive)
79 | Cc1ccnc(N2C(=O)c3ccc([N+](=O)[O-])cc3C2=O)c1 | -1.07% (inactive)
80 | CC(=O)OCCN1CCCC12CCC(c1ccccc1)CC2 (configuration not stated) | -0.23% (inactive)
81 | COc1ccc2cc(C(=O)C3CCCN(C(=O)c4sc(C)nc4C)C3)ccc2c1 (configuration not stated) | -2.25% (inactive)
82 | Cc1cccc(N2CCN(Cc3c(C)n(C)n(-c4ccccc4)c3=O)CC2)c1C | -2.12% (inactive)
83 | COc1cccc(Cn2cc(COC(=O)Nc3ccc(F)cc3)nn2)c1 | -2.13% (inactive)
84 | COC(=O)C12C=C3CC(c4ccccc4)=C3C(=O)N1Cc1[nH]c3ccccc3c1C2 (configuration not stated) | 1.08% (inactive)
85 | CCc1nc(N2CCN(C(C)=O)CC2)c2c3c(sc2n1)CCCC3 | 0.85% (inactive)
86 | CCOc1ncccc1C(=O)OCC(=O)c1c[nH]c2ccccc12 | 4.68% (inactive)
87 | C=CC[C@]12C[C@@]3(O[C@H](c4ccc(C(F)(F)F)cc4)N=C3C[C@H](c3ccc(OC)cc3)[C@H]1C)N(C1CCN(Cc3ccccc3)CC1)C2=O | 1.02% (inactive)
